Laboratory results published in PubChem BioAssay AID2314 (National Center for Advancing Translational Sciences (NCATS), 2010).
In all, about 300,000 compounds went through this assay and about 37,000 (12%) were called active. The full list was thinned out, with actives kept by preference. Values without a mark were called inactive. No stated cut-off is given here; in the data, active means max response mostly above about 13% (no sharp cut-off); inactive means mostly below about 14%.

Test: Cycloheximide Counterscreen for Small Molecule Inhibitors of Shiga Toxin; further: read at 38.3 µM for the half of the compounds with a filed dose; 0% is about no effect
Settings: cell reporter, cycloheximide protein synthesis inhibition counterscreen; stronger effect = higher value

Compound	max response
O=C(Nc1ccc2c(c1)OCO2)c1ccc(N2C(=O)c3ccccc3C2=O)cc1	14.1%
O=C(O)c1ccc(OCC2CCCO2)cc1 (configuration not stated)	-2.17%
CC(=O)Oc1ccc(-c2cccc(C(=O)N3CCCCC3)c2)cc1	12.6% (active)
CCCc1nnc(NC(=O)CCC(=O)NC2CC2)s1	-2.75%
CCC(CC)c1nnc(NC(=O)/C=C/c2ccco2)s1	17.5%
COc1cccc(NC(=O)C(=O)c2cn(CC(=O)N3CCOCC3)c3ccccc23)c1	37.8% (active)
Cc1ccc2c(c1)c1ncn(Cc3ccc(F)cc3)c(=O)c1n2C	-2.24%
CCN(CC)CCN(C(=O)c1ccc(N2C(=O)CCC2=O)cc1)c1nc2cc3c(cc2s1)OCO3	14.3%
Brc1ccc(-c2noc(-c3ccccc3)n2)o1	60.7% (active)
N#Cc1nc(COc2ccc(-c3ccccc3)cc2)oc1NCc1cccnc1	9.29%
Cn1c(=O)[nH]c(=O)c2c1nc(N1CCN(CCO)CC1)n2CCSc1nc2ccccc2s1	-5.89%
CCC1(C(=O)c2ccccc2)C(c2cccc([N+](=O)[O-])c2)C1(C(=O)OC)C(=O)OC (configuration not stated)	-5.04%
COc1cccc(N2C(=O)CN(Cc3ccccc3)C2=S)c1	-1.8%
CN1C2CCC1CC(NC(=O)c1ccc([N+](=O)[O-])cc1)C2 (configuration not stated)	-3.99%
O=C(CSc1nnnn1C1CCCC1)N1CCCCC1	27% (active)
O=C(NCCOc1ccccc1)c1ccccc1	68.1% (active)
S=c1[nH]nc(NCCc2ccccc2)s1	-2.47%
CCC1C(=O)NCCN1C(=O)c1ccc2nc(Cc3ccc(OC)cc3)oc2c1 (configuration not stated)	16.3%
CCOC(=O)C1(Cc2ccc(Cl)cc2)CCN(C(C)CCn2cccn2)CC1 (configuration not stated)	-3.1%
CN1/C(=C\C=C2\N=C(c3ccc(F)cc3)OC2=O)C(C)(C)c2ccccc21	-1.91%
COc1ccc(CNC(=O)c2cc(C(=O)C3CC3)c[nH]2)cc1	-0.249%

Compound	max response
Cc1ccc(C2CC2C(=O)NN)cc1 (configuration not stated)	4.7%
COC(=O)c1[nH]c2ccccc2c1NC(=O)CN1CCCc2ccccc21	13.2%
O=c1[nH]c2ccccc2n2c(-c3ccccc3)nnc12	-2.01%
CC(=O)Nc1cccc(C(=O)OCN2C(=O)c3ccccc3C2=O)c1	-2.39%
Cc1ccc(S(=O)(=O)N(C)CC(=O)NC2CCCC2)cc1	-2.07%
O=C1c2ccccc2C(=O)N1CCOc1ccc(F)cc1	34.9% (active)
COc1cccc(CNC(=O)c2n[nH]c3ccccc23)c1	27.4%
CC1CCN(C(=O)CCc2nnc3ccc(NCc4ccco4)nn23)CC1	-0.588%
CC(NS(=O)(=O)c1ccc(OCC(=O)N2CCCC2)cc1)c1ccccc1 (configuration not stated)	-1.86%
CCOP(=O)(OCC)C(Nc1cccc(C)c1)c1ccc(F)cc1 (configuration not stated)	-1.31%
Cc1cccc(N2CCN(c3ccc(C(N)=O)cc3[N+](=O)[O-])CC2)c1C	-1.03%
O=C(Nc1ccc(Cl)c(Cl)c1)N1CC=C(c2ccccc2)CC1	4.38%
CCOC(=O)N1CCN(Cc2nc3cc(NC(C)=O)ccc3n2C)CC1	-2.56%
Cn1c(=O)c2c(ncn2CC(COCc2ccccc2Cl)OCc2ccccc2Cl)n(C)c1=O (configuration not stated)	-1.13%
CC(=O)N1c2ccc(S(=O)(=O)N3CCC(C(=O)NCc4ccc(F)cc4)CC3)cc2CC1C (configuration not stated)	-3.6%
Cc1c(CC(=O)N2CCN(C(=O)C3COc4ccccc4O3)CC2)c(=O)oc2c(O)c(O)ccc12 (configuration not stated)	-3.9%
COc1ccc(C(=O)N(C)CC(O)c2ccccc2)cc1OC1CCN(C(C)=O)CC1 (configuration not stated)	3.8%
Cc1ccc(CSc2nnc(-c3cnccn3)n2C)cc1	10.9% (active)
COCCNC(=O)CSc1nc2sccc2c(=O)n1-c1ccccc1	-7.71%
COC(=O)c1ccc(Sc2ccc(F)cc2)c(N)c1	24.1% (active)
CC(C)(C)N(Cc1ccccc1)C(=O)c1ccncc1	-0.936%

Compound	max response
COCCOC1CCN(C(=O)c2ccc(OC)c(OC3CCN(C(C)C)CC3)c2)CC1	-2.04%
N#Cc1ccc(/C=C2\CCn3c2nc2cc(C(=O)O)ccc2c3=O)cc1	-2.31%
CCN(/N=C/c1ccc(N(C)C)cc1)c1nc2ccccc2[nH]1	5.84%
CCN(C(=O)COc1cccnc1[N+](=O)[O-])C1CCS(=O)(=O)C1 (configuration not stated)	-3%
COc1cc(/C=N/NC(=O)c2ccc(N3CCCC3=O)cc2)ccc1O	36% (active)
C/C=C(/C)C(=O)O[C@@H]1c2cc3c(c4c2[C@@]2(CO4)C(=O)C(OC)=C(OC)C=C2C[C@@H](C)[C@H]1C)OCO3	-1.03%
CCOC(=O)N1CCN(Cc2nc(N)nc(Nc3ccc(C)cc3)n2)CC1	5.78%
COCCNC(=O)COc1ccc(N(C)S(=O)(=O)c2ccc3ccccc3c2)cc1	-5.19%
O=C(c1ccc(OC2CCN(C(=O)c3cccnc3)CC2)cc1)N1CCCCCC1	-1.68%
N#Cc1c2c(c(N3CCN(CCO)CC3)n3c1nc1ccccc13)CCCC2	-2.13%
O=C(Nc1ccc(S(=O)(=O)N2CCCCC2)cc1)c1cnccn1	-3.02%
C/C(CCc1ccccc1)=N\NC(=O)c1ccc(CN2CCOCC2)cc1	6.88%
CCn1c(NC(=O)c2nn(C)cc2Br)nc2ccccc21	-2.42%
COCc1cc(C)n(CC(=O)NCC2CCCO2)c(=O)c1C#N (configuration not stated)	-6.37%
O=S(=O)([N-]c1nc2ccccc2nc1-[n+]1ccc(Cc2ccccc2)cc1)c1ccc(Br)s1	10.5% (active)
FC(F)(F)Oc1ccc(-c2cn3cccnc3n2)cc1	50.9% (active)
COc1ccc(S(=O)(=O)N/N=C\c2ccc(OC)c(COc3ccc(C)cc3[N+](=O)[O-])c2)cc1	-1.1%
Nc1nnnn1CC(=O)N/N=C/c1ccc(-c2cccc(Cl)c2)o1	12.6%
CN(C(=O)CSc1nnc(-c2n[nH]c3ccccc23)o1)c1ccccc1	15.1% (active)
S=C(Nc1ccc(Cl)cc1Cl)N1CCCC1	60.1% (active)
